Bioassay records: PubChem BioAssay, several laboratories
Rows were chosen to be rich in hits. Some 3.2% of all compounds tested hit in one or more screens of this group.
Mcl1 Noxa PPI – Mcl-1/Noxa binding inhibitors, primary screen, biochemical, TR-FRET, 1536-well; Induced myeloid leukemia cell differentiation protein Mcl-1 (Homo sapiens), Q07820; TR-FRET Mcl-1/Noxa peptide binding, 2 h; inhibition, % at 21.7 µM; 220,000 compounds, 1.5% hits;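 active = compounds that cut the protein-peptide binding signal by more than 50% relative to plate controls in a single-dose test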;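 also: His-tagged Mcl-1 with rhodamine Noxa BH3 peptide and terbium anti-His antibody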
NCF1 inh – p47phox/p22phox peptide binding inhibitors, primary screen, biochemical, uHTS, NADPH oxidase regulatory subunit; Neutrophil cytosol factor 1 (Homo sapiens), P14598; fluorescence polarization, 2 h; inhibition, % at 24.7 µM; 220,000 compounds, 0.53% hits; AID 1274, 2008;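 active = inhibition above about 30%, limit read from the data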
Target sequence (P14598 whole entry, looked up): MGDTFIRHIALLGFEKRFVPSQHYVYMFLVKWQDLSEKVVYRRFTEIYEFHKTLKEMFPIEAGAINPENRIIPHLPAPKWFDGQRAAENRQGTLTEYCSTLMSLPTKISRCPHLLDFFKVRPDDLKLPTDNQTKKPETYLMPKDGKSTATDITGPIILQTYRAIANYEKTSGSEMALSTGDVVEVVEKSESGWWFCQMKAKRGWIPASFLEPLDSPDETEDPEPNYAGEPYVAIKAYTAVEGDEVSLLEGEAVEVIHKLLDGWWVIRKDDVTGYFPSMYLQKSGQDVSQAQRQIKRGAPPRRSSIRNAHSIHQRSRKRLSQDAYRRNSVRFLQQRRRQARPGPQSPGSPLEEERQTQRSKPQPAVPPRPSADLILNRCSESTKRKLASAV
Mcl1-Bid inh – Mcl-1/Bid binding inhibitors, primary screen, biochemical, TR-FRET, 1536-well; 220,000 compounds, 0.97% hits; Induced myeloid leukemia cell differentiation protein Mcl-1 (Homo sapiens), Q07820; TR-FRET Mcl-1/Bid-Dy647 peptide binding; inhibition, % at 21.7 µM; AID 1021, 2008;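 active = compounds that cut the binding signal by more than half at the single screening dose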;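 also: His-tagged Mcl-1 with europium anti-His antibody binding Bid BH3 peptide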
14-3-3 Bad inh – inhibitors of 14-3-3 zeta/Bad binding, primary screen, biochemical, TR-FRET, bovine 14-3-3 zeta; AID 781, 2007; 14-3-3 protein zeta/delta (Bos taurus), P63103; TR-FRET 14-3-3zeta/Dy647-pBad peptide displacement, 1 h; 220,000 compounds, 0.71% hits; inhibition, % at 21.7 µM;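 active = inhibition above about 70%, limit read from the data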
Bim-Mcl-1 – inhibitors of Bim peptide binding to Mcl-1, primary screen, biochemical, bead-based flow cytometry, multiplex | 190,000 compounds, 0.1% hits | inhibition, % at 10 µM | Bim peptide-Mcl-1 binding; in the data active = inhibition above about 40%
Numbers stand for hits.

CC1(C)CCN(Cc2ccccc2)C1CC#N (centres undefined) was read as Mcl1 Noxa PPI inactive, NCF1 inh inactive, Mcl1-Bid inh inactive, 14-3-3 Bad inh 71 and Bim-Mcl-1 inactive.
Screening O=C(N=Nc1c(O)n(Cc2ccccc2)c2ccccc12)c1cc2ccccc2cc1O returned Mcl1 Noxa PPI 85.1, NCF1 inh 40.3, Mcl1-Bid inh 56.1, 14-3-3 Bad inh inactive and Bim-Mcl-1 inactive.
`CC(C)c1nc2ccc(NC(=O)C3CCCCC3)cc2[nH]1` gave Mcl1 Noxa PPI inactive, NCF1 inh inactive, Mcl1-Bid inh inactive, 14-3-3 Bad inh inactive and Bim-Mcl-1 inactive.
Screening CCCc1nnc(NC(=O)CCC(=O)NCc2ccc(OC)cc2)s1 returned Mcl1 Noxa PPI inactive, NCF1 inh inactive, Mcl1-Bid inh inactive and 14-3-3 Bad inh inactive.
CCCCN(CC(=O)NCCOC)C(=O)Cn1nnc2ccccc21 was read as Mcl1 Noxa PPI inactive, NCF1 inh inactive, Mcl1-Bid inh inactive, 14-3-3 Bad inh inactive and Bim-Mcl-1 inactive.
O=C1NCCN1Cc1cccc(Cl)c1 was read as Mcl1 Noxa PPI inactive, NCF1 inh inactive, Mcl1-Bid inh inactive, 14-3-3 Bad inh inactive and Bim-Mcl-1 inactive.
COc1ccc(/C=N/n2c(-c3n[nH]c4c3CCC4)n[nH]c2=S)cc1OC was read as Mcl1 Noxa PPI 65, NCF1 inh inactive, Mcl1-Bid inh inactive, 14-3-3 Bad inh inactive and Bim-Mcl-1 inactive.
O=C(Nc1nnc(-c2ccco2)s1)C1CC1 was read as Mcl1 Noxa PPI inactive, NCF1 inh inactive, Mcl1-Bid inh 77.3, 14-3-3 Bad inh inactive and Bim-Mcl-1 inactive.
CCOC(=O)CSC1=NC(=O)/C(=C\c2ccc(OC(C)=O)cc2)S1 was read as Mcl1 Noxa PPI 60, NCF1 inh inactive, Mcl1-Bid inh inactive, 14-3-3 Bad inh inactive and Bim-Mcl-1 inactive.
Screening O=C(NNC(=O)C1CCN(Cc2ccccc2)CC1)c1cccs1 returned Mcl1 Noxa PPI inactive, NCF1 inh inactive, Mcl1-Bid inh inactive, 14-3-3 Bad inh 73 and Bim-Mcl-1 inactive.
For CCO[C@H]1OC(C(=O)NCc2ccccc2)=C[C@@H](c2cn(C(C)=O)c3ccccc23)[C@@H]1CCCO the results were Mcl1 Noxa PPI inactive, NCF1 inh inactive, Mcl1-Bid inh inactive, 14-3-3 Bad inh inactive and Bim-Mcl-1 inactive.
For CCC1CSC(Nc2ccc(C(=O)/C=C/c3cccc(C)c3)cc2)=N1 (centres undefined) the results were Mcl1 Noxa PPI 85, NCF1 inh inactive, Mcl1-Bid inh inactive, 14-3-3 Bad inh inactive and Bim-Mcl-1 inactive.
Screening O=C(Nc1ccc(N2CCOCC2)cc1)Nc1ccc2nsnc2c1 returned Mcl1 Noxa PPI 61.3, NCF1 inh inactive, Mcl1-Bid inh inactive, 14-3-3 Bad inh inactive and Bim-Mcl-1 inactive.
Screening CCc1nc(N2CCCC2C(=O)O)c2oc3ccccc3c2n1 (centres undefined) returned Mcl1 Noxa PPI inactive, NCF1 inh inactive, Mcl1-Bid inh inactive, 14-3-3 Bad inh inactive and Bim-Mcl-1 inactive.
For CCOC(=O)CSc1ncnc2c1cnn2-c1ccc(C)cc1 the results were Mcl1 Noxa PPI inactive, NCF1 inh inactive, Mcl1-Bid inh inactive, 14-3-3 Bad inh inactive and Bim-Mcl-1 inactive.
Screening CCOc1cc(CNc2ccccc2SC)ccc1O returned Mcl1 Noxa PPI inactive, NCF1 inh inactive, Mcl1-Bid inh inactive, 14-3-3 Bad inh inactive and Bim-Mcl-1 inactive.
Screening O=C(c1ccc2nc(-c3ccco3)c(-c3ccco3)nc2c1)N1CCN(c2ncccn2)CC1 returned Mcl1 Noxa PPI 100.4, NCF1 inh inactive, Mcl1-Bid inh inactive, 14-3-3 Bad inh inactive and Bim-Mcl-1 inactive.
Screening Cc1cccc(C)c1C(=O)N[C@@H](Cc1ccccc1)C(=O)O returned Mcl1 Noxa PPI inactive, NCF1 inh inactive, Mcl1-Bid inh inactive, 14-3-3 Bad inh inactive and Bim-Mcl-1 inactive.
Screening COc1ccc(NS(=O)(=O)c2ccc(N3CCCC3)c(NC(=S)Nc3cccc(S(=O)(=O)N(C)C)c3)c2)cc1 returned Mcl1 Noxa PPI 62, NCF1 inh inactive, Mcl1-Bid inh inactive, 14-3-3 Bad inh inactive and Bim-Mcl-1 inactive.
Screening CC(=O)c1cccc(NC(=O)Nc2ccc(C(=O)N3CCCC3)cc2)c1 returned Mcl1 Noxa PPI inactive, NCF1 inh inactive, Mcl1-Bid inh inactive, 14-3-3 Bad inh inactive and Bim-Mcl-1 inactive.
